# Results taken from PubChem BioAssay.
# The source made the active and inactive calls. Unless noted, no rule for the calls is given here.
# Key:
# [1] = test system: Wnt5a (protein binding on small-molecule microarray); test: small molecules binding Wnt5a protein – biophysical, small-molecule microarray, 635/667 nm fluorescence, primary screen (AID 1142); settings: 635 nm fluorescence, higher = more signal;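 also: fluorescence read at 667 nm with signal to noise per printed feature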
# [2] = ATP-based viability of Huh7 replicon cells – cell-based, CellTiter-Glo luminescence, basal, 48 h, cytotoxicity control for HCV replication inhibitor project, primary screen (AID 1143); settings: higher = more signal, called active from +8 up or from −8 down;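 also: Huh7 hepatoma cells carrying a hepatitis C replication reporter with no stimulus; test concentration not given here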
# [3] = Pseudomonas biofilm growth suppression – PAO1 strain, BacTiter-Glo luminescence, LB-PBS, primary screen (AID 1144); settings: P. aeruginosa PAO1 biofilm, 12 h, higher = more signal
# [4] = basal CRE-LacZ reporter activity in PC12 – cell-based, unstimulated, primary screen (AID 1145); settings: no forskolin, luminescence, 4.5 h, higher = more signal, called active from +8 up or from −8 down
# [5] = forskolin-driven CRE-LacZ activity in PC12 – cell-based, CRE-LacZ reporter, forskolin-stimulated, primary screen (AID 1146); settings: luminescence, 4.5 h, higher = more signal, called active from +8 up or from −8 down;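 also: PC12 cells with 6xCRE LacZ reporter stimulated by forskolin 10 µM; beta-galactosidase reporter signal reflecting CREB driven transcription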
# [6] = molecular target: Streptavidin (Streptomyces avidinii) (UniProt P22629); test: compounds binding control protein streptavidin – biophysical, small-molecule microarray, 635/667 nm fluorescence, artefact control for SMM compound annotation, primary screen (AID 1147); settings: higher = more signal;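 also: signal reflects streptavidin binding to arrayed compounds as a control protein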
# Sequence of Streptavidin (Streptomyces avidinii) (P22629 whole entry, looked up): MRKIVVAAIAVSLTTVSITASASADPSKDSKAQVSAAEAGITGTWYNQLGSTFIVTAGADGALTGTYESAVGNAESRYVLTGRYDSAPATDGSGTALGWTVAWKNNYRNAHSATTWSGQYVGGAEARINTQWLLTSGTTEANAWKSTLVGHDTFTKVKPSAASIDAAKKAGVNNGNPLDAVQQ
# [7] = probe aInhba binding on compound microarray – biochemical, small-molecule microarray, 635/667 nm fluorescence, primary screen (AID 1148); settings: higher = more signal;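 also: score merges 667nm spot fluorescence with signal-to-noise for antibody binding to printed compounds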
# Torsin-1A (Homo sapiens) [8] = molecular target: Torsin-1A (Homo sapiens) (UniProt O14656); test: TOR1A wild-type binding on microarray – cell lysate, small-molecule microarray, lysate, 635/667 nm, primary screen (AID 1149); settings: COS7 hTOR1A-WT lysate, 635 nm fluorescence, higher = more signal
# Sequence of Torsin-1A (Homo sapiens) (O14656 whole entry, looked up): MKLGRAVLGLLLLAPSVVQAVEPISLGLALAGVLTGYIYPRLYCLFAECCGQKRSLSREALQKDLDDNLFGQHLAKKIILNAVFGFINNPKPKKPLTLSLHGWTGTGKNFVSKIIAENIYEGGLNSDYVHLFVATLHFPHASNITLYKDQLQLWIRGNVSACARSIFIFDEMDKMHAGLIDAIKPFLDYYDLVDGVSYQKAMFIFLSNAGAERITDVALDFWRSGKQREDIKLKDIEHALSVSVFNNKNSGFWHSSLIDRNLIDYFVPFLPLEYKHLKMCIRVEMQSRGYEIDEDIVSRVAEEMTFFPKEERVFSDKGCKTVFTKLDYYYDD
# Torsin-1A (Homo sapiens) [9] = molecular target: Torsin-1A (Homo sapiens) (UniProt O14656); test: torsin A mutant lysate binding on microarrays – cell lysate, small-molecule microarray, COS7 lysate, 635/667 nm fluorescence, primary screen (AID 1150); settings: COS7 hTOR1A mutant lysate, 635 nm fluorescence, higher = more signal;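 also: score pools 667 nm emission and signal to noise measuring lysate protein binding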
# [10] = test system: Sonic hedgehog protein (Shh); test: Sonic hedgehog microarray binding compounds – biochemical, small-molecule microarray, 635/667 nm fluorescence, primary screen (AID 1151); settings: 635 nm fluorescence, higher = more signal;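 also: Shh protein binding to compounds spotted on small-molecule microarray slides; score combines spot fluorescence intensity with signal-to-noise across triplicate slides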
# [11] = optical density shifts of acrAB sulA E. coli – strain DRC41, OD650, 48 h, E. coli filamentation inducer project, primary screen (AID 1152); settings: higher = more signal, called active from +8 up or from −8 down;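 also: E. coli MC1000 strain DRC41 lacking acrAB efflux pump and sulA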
# [12] = probe aLefty1 binding on compound microarray – biochemical, small-molecule microarray, 635/667 nm fluorescence, primary screen (AID 1153); settings: higher = more signal;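 also: score merges spot fluorescence with signal-to-noise ratio from the scanned slide images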
# [13] = plasmodial surface anion channel blockers, osmotic lysis – cell-based, P. falciparum Indochina, OD700, 1 h, primary screen (AID 1154); settings: P. falciparum Indochina infected RBC osmotic lysis, higher = more signal, called active from +8 up or from −8 down
# [14] = plasmodial surface anion channel blockers, osmotic lysis – cell-based, P. falciparum Indochina, OD700, 2 h, primary screen (AID 1155);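 also: lysis reports solute entry through the parasite surface anion channel PSAC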; settings: P. falciparum Indochina infected erythrocytes, higher = more signal, called active from +8 up or from −8 down
# [15] = changes in parasitized red cell lysis, either direction – P. falciparum Indochina, OD700, 3 h, PSAC antagonist project, primary screen (AID 1156); settings: P. falciparum-infected erythrocytes, osmotic lysis, higher = more signal, called active from +8 up or from −8 down
# [16] = plasmodial surface anion channel blockers, osmotic lysis – cell-based, P. falciparum Indochina, OD700, 18 h, primary screen (AID 1157); settings: P. falciparum Indochina infected erythrocytes, osmotic lysis OD700, 18 h; higher = more signal, called active from +8 up or from −8 down
# [17] = S6 kinase pathway phospho-S6 level changes – cell-based, A549, cytoblot, luminescence, serum-stimulated, primary screen (AID 1158); settings: 5 h, higher = more signal;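 also: serum-stimulated A549 lung adenocarcinoma cells; signal is phosphorylated S6 detected by cytoblot immunostaining with HRP secondary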
# [18] = molecular target: NADPH oxidase 2 (Homo sapiens) (UniProt P04839); test: compounds shifting NOX2 Amplex Red fluorescence – cell-based, HEK293-NOX2, PMA-stimulated, NOX inhibitor project, primary screen (AID 1159); settings: 45 min, higher = more signal, called active from +8 up or from −8 down; also: test concentration not given here
# Sequence of NADPH oxidase 2 (Homo sapiens) (P04839 whole entry, looked up): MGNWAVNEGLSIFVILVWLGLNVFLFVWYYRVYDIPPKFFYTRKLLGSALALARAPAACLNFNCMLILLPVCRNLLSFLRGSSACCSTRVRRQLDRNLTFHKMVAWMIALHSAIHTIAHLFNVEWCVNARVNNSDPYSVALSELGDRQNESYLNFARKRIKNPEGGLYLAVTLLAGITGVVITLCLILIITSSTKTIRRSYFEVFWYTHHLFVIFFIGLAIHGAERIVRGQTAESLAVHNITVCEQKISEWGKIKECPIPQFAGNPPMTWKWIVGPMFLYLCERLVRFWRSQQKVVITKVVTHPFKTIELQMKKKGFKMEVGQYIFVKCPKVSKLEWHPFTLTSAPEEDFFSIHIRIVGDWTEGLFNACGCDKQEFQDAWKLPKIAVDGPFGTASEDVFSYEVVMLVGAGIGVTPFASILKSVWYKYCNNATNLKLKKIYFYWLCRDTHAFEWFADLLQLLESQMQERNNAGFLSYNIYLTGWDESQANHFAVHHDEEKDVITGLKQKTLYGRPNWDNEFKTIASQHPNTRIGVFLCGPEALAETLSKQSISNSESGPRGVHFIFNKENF
# [19] = molecular target: NADPH oxidase 4 (Homo sapiens) (UniProt Q9NPH5); test: compounds shifting NOX4 Amplex Red fluorescence – cell-based, HEK293-NOX4, tetracycline-induced, NOX inhibitor project, primary screen (AID 1160); settings: HEK293-NOX4, Amplex Red H2O2 fluorescence, 45 min; higher = more signal, called active from +8 up or from −8 down
# Sequence of NADPH oxidase 4 (Homo sapiens) (Q9NPH5 whole entry, looked up): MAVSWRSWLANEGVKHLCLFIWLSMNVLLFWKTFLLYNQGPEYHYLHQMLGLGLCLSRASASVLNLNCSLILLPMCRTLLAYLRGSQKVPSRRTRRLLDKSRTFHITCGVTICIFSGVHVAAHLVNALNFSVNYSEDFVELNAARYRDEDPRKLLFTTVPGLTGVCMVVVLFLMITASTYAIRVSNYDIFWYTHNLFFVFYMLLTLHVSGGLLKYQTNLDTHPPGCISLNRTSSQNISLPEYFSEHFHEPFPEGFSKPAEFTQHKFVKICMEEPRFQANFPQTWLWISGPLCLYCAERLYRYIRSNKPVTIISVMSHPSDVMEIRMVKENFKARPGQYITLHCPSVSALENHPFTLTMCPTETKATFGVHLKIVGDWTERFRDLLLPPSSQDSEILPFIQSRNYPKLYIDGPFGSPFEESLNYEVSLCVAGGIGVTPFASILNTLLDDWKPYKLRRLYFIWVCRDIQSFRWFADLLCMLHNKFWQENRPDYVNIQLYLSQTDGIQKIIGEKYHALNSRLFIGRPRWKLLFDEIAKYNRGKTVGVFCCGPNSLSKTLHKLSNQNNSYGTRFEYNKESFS
# [20] = molecular target: NADPH oxidase 5 (Homo sapiens) (UniProt Q96PH1); test: compounds shifting NOX5 Amplex Red fluorescence – cell-based, HEK293-NOX5, NOX inhibitor project, primary screen (AID 1161); settings: HEK293-NOX5, ionomycin, 45 min, higher = more signal
# Sequence of NADPH oxidase 5 (Homo sapiens) (Q96PH1 whole entry, looked up): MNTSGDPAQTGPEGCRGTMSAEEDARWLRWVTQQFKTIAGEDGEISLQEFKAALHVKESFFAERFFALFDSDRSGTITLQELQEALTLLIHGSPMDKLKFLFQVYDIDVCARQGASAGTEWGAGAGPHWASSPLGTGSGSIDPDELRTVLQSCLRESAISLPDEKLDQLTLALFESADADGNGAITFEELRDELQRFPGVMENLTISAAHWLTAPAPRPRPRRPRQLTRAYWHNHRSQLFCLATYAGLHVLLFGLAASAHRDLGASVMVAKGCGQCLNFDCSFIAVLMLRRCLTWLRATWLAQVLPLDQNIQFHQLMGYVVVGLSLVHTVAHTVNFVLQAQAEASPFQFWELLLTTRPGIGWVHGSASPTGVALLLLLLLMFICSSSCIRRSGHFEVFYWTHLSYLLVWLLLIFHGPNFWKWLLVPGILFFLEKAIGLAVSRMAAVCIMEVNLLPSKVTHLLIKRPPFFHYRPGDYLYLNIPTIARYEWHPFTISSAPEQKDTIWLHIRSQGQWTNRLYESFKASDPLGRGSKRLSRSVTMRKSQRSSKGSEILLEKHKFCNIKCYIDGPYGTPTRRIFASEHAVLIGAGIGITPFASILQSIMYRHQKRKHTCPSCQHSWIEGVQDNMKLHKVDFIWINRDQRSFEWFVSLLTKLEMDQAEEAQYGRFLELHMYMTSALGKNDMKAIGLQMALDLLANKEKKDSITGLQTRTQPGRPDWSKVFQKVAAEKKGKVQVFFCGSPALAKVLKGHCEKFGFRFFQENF
Compound,composite z-score [1],z-score [2],z-score [3],z-score [4],z-score [5],composite z-score [6],composite z-score [7],composite z-score (Torsin-1A (Homo sapiens) [8]),composite z-score (Torsin-1A (Homo sapiens) [9]),composite z-score [10],z-score [11],composite z-score [12],z-score [13],z-score [14],z-score [15],z-score [16],z-score [17],z-score [18],z-score [19],z-score [20]
CN(C)C(=O)[C@]1(Cc2ccccc2)N=C(c2ccc(OCCCO)cc2)O[C@@H]1c1ccccc1CN=[N+]=[N-],0.552,-3.95 (inactive),-0.754 (inactive),-0.655 (inactive),2.45 (inactive),1.34,0.136,1.12,0.737,0.0325,0.631 (inactive),0.313,27.3 (active),17.5 (active),1.11 (inactive),2.14 (inactive),0.0358,-3.22 (inactive),-0.846 (inactive),-1.24
CC(C)=C1C(=O)C(c2ccccc2)=C2CN3C(=O)N(CCc4ccccc4)C(=O)[C@]3(C)[C@H]21,-0.0006,-2.42 (inactive),0.64 (inactive),0.0177 (inactive),0.839 (inactive),0.509,-0.016,-0.656,-0.124,-0.223,-2.52 (inactive),0.298,28.2 (active),24.2 (active),1.63 (inactive),1.62 (inactive),-0.832,-1.16 (inactive),-1.55 (inactive),-0.718
C=CCNC(=O)[C@@H]1[C@H]2C(=O)O[C@H](c3ccccc3)[C@H](c3ccccc3)N2[C@H](c2ccc(OCCO)cc2)[C@@]12C(=O)Nc1ccc(C#CC3(O)CCCCCC3)cc12,0.407,-5.36 (inactive),-1.17 (inactive),0.155 (inactive),0.856 (inactive),0.981,0.0082,0.507,0.827,0.938,0.668 (inactive),0.239,4.16 (inactive),0.444 (inactive),1.02 (inactive),-0.882 (inactive),1.35,0.385 (inactive),-1.05 (inactive),-1.63
C=C(COC)/C(=C/C[C@H](OC(C)=O)c1ccccc1OCCO)c1cc(C(=O)OC)ccc1OC,0.0266,-3.38 (inactive),0.0472 (inactive),14.7 (active),0.659 (inactive),-0.432,-0.0589,-0.035,0.727,1.2,0.311 (inactive),-0.145,8.11 (active),1.02 (inactive),0.454 (inactive),-0.897 (inactive),1.52,-0.688 (inactive),0.0021 (inactive),-1.97
O=C1C2C=CC(C(O)c3ccc([N+](=O)[O-])cc3)N(Nc3ccccc3F)C2C(=O)N1c1ccccc1 (stereo not given),0.164,-0.631 (inactive),-0.242 (inactive),0.743 (inactive),0.402 (inactive),0.428,0.0028,0.16,0.52,-0.449,-1.36 (inactive),0.0625,9.91 (active),0.885 (inactive),0.458 (inactive),0.586 (inactive),-0.888,-2.54 (inactive),-4.13 (inactive),-3.11
CCOc1cc(C(O)C2C=CC3C(=O)N(c4ccccc4)C(=O)C3N2Nc2ccccc2F)ccc1O (stereo not given),0.482,0.777 (inactive),-0.545 (inactive),0.815 (inactive),0.63 (inactive),0.376,0.75,-0.166,0.407,-0.663,-0.469 (inactive),0.875,6.56 (inactive),1.27 (inactive),-0.0788 (inactive),0.926 (inactive),-0.824,-2.32 (inactive),-4.37 (inactive),-4.13
O=C1O[C@H](Cc2ccccc2)[C@@H]2[C@H]3C=CCCC=C3CN2[C@H]1Cc1ccc(O)cc1,-0.311,-0.0514 (inactive),-0.818 (inactive),-0.0546 (inactive),1.11 (inactive),-0.0955,0.214,-0.2,-0.632,-0.282,0.676 (inactive),0.0811,3.72 (inactive),0.0962 (inactive),0.0059 (inactive),0.157 (inactive),-0.253,-2.69 (inactive),-1.58 (inactive),-1.3
COc1cc(C(O)C2C=CC3C(=O)N(c4ccccc4)C(=O)C3N2Nc2ccccc2F)cc(OC)c1OC (stereo not given),0.36,-1.73 (inactive),0.0706 (inactive),1.61 (inactive),1.05 (inactive),0.135,0.177,0.0422,0.8,0.429,-1.19 (inactive),0.149,5.94 (inactive),1.25 (inactive),-0.276 (inactive),0.462 (inactive),-1.01,-1.67 (inactive),-4.07 (inactive),-3.16
